We go through 22 compounds from PubChem BioAssay (NCI).

The panel holds about 83,000 compounds, 20% with a hit somewhere; the sample as a whole holds those more often.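 Method: cells in 96-well plates; compound added at one concentration; 48 h incubation; percent growth measured; values under 10 scored active.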 Values without a mark were called inactive. Active and inactive are the calls of the source.

The test deals with HCT-116 colon. Briefly: NCI-60 one-dose screen, 48 h (100 = growth as untreated, 0 = no growth, -100 = all killed). To be noted: 10 µM.
Consider `COc1ccc(-c2cc3c(nn2)-c2ccccc2C3=O)cc1`, for which the growth was 32%.
Regarding `CCCCC(=O)c1ccc(OC)cc1`, the growth is 101%.
The same measure for `N=c1c(C(=O)OCc2ccccc2)ncc(CCl)n1O`: 78.3%.
Turning to `CCOC(=O)c1ccc(Nc2sc(C(=O)c3cccc([N+](=O)[O-])c3)c(N)c2C#N)cc1`, the growth was 0.851% (active).
As to `COC(=O)c1ccccc1N(C)C`, the growth is 98.4%.
The same measure for `CC1(C(=O)O)NC(C(=O)O)Cc2c1[nH]c1ccccc21` (configuration not stated): 92.6%; for `NCCC(=O)c1ccc(Cl)cc1`: 102%.
For `CC(=O)/C(Cc1ccccc1)=N/O` the value was 87.4%.
For the compound `Cc1cccc(CO)c1`, the growth was 104%.
`CC1(C)/C(=C\CO)C2CCC1C2` (configuration not stated): the growth is 96.8%.
As to `CC1C(=O)c2ccccc2CC1C(=O)O` (configuration not stated), the growth was 110%.
Consider `CC12CC3CC1C(C(=O)O2)C3C(=O)O` (configuration not stated), for which the growth is 118%.
As for `CC(C)CCOC(=O)c1ccccc1`, the growth was 103%.
As to `O=C1C[C@H](c2ccccc2)[C@H](c2ccccc2)C1`, the growth was 99.1%.
As for `O=c1cc(-c2ccccc2)oc2c1ccc1ccccc12`, the growth is 85.5%.
The same measure for `O=C(CCl)N1CCN(C/C=C/c2ccccc2)CC1`: 68.5%.
For `COC(=O)c1cccnc1`, the growth is 97.8%.
`CC(=O)NCc1cc(C)c(C)cc1C`: the growth is 101%.
In the case of `C#CCSc1nnnn1-c1ccc(Br)c(C)c1`, the growth was 88%.
As for `C=CCNC(=O)c1ccc(OC)cc1`, the growth is 105%.
Turning to `O=C1Cc2ccccc2C(=O)O1`, the growth was 98.2%.
Take `Cc1ccccc1C1N=C2Oc3ccccc3C=C2C(=O)N1` (configuration not stated): the growth was 42.1%.
